Consider 20 compounds from PubChem BioAssay (Tox21).

A short description of assay [1]: qHTS assay to test for compound auto fluorescence at 535 nm (green) in HEK293 cells (AID 720680). On the technique in general: Quantitative high-throughput screening tests each substance at several concentrations.
A short description of assay [2]: qHTS assay to test for compound auto fluorescence at 460 nm (blue) in HEK293 cell free culture (AID 720681). A digest of the protocol: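 Test compounds were pinned into cell-free culture medium (DMEM with 10% FBS) and fluorescence was read directly at Ex/Em 405/460 nm. Signals were expressed as fluorescence equivalents of triamterene, with DMSO vehicle as control.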

The nature of assay [3]: qHTS assay to test for compound auto fluorescence at 535 nm (green) in HEK293 cell free culture (AID 720682). Summed up:
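Intrinsic compound fluorescence is measured in culture medium containing 10% FBS, with excitation at 485 nm and detection at 535 nm, referenced to fluorescein.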

Assay [4] in a line: qHTS assay to test for compound auto fluorescence at 590 nm (red) in HEK293 cell free culture (AID 720683). Summed up: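 Tox21 10K library compounds were pinned into cell-free DMEM with 10% FBS and fluorescence was read at excitation 540 nm. Activity is expressed as Rose Bengal sodium equivalency.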
Assay [5] can be described thus: qHTS assay to test for compound auto fluorescence at 590 nm (red) in HepG2 cell free culture (AID 720684). Summed up: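 Measured in medium alone (MEM containing 10% FBS) following pintool addition of compound; emission at 590 nm with 540 nm excitation, referenced to Rose Bengal sodium.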
Assay [6] is described as follows: qHTS assay to test for compound auto fluorescence at 460 nm (blue) in HepG2 cell free culture (AID 720685). A digest of the protocol: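 Compound (23 nL) or DMSO pinned into cell-free MEM with 10% FBS; blue fluorescence read at 405/460 nm excitation/emission, expressed as auto-fluorescence equivalency to triamterene.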
A short description of assay [7]: qHTS assay to test for compound auto fluorescence at 535 nm (green) in HepG2 cell free culture (AID 720686).
A short description of assay [8]: qHTS assay to test for compound auto fluorescence at 460 nm (blue) in HepG2 cells (AID 720687). A digest of the protocol: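 Cells (2,000/well in MEM with 10% FBS) attached overnight at 37 C, then were exposed to compound or DMSO for 1 hr at 37 C, 5% CO2. Fluorescence read at Ex/Em 405/460 nm, expressed as triamterene-equivalent signal.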
Assay [9] has as its target Glucocorticoid receptor (Homo sapiens) (UniProt P04150). In words: qHTS assay to identify small molecule agonists of the glucocorticoid receptor (GR) signaling pathway (AID 720691; active = well fitted activation curve with a large enough effect in the signal ratio in the repeat runs, not every such curve was filed as active; the % refers to the signal ratio). A digest of the protocol:
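GR-bla HeLa cells carrying a GRE-driven beta-lactamase reporter, exposed to compounds for 18 h at 37 C. Reporter activation read as fluorescence after 2 h with LiveBLAzer B/G FRET substrate at room temperature.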

Assay [10] shares this target. As to the kind of experiment: qHTS assay to identify small molecule antagonists of the glucocorticoid receptor (GR) signaling pathway (AID 720692; active = well fitted inhibition curve with a large enough effect in the signal ratio in the repeat runs, not every such curve was filed as active; the % refers to the signal ratio; note: potency is the fitted concentration of half-maximal effect). Summed up: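 GR-bla HeLa cells carrying a GRE-driven beta-lactamase reporter received compound after 4 h plating, then dexamethasone (5 nM final). After 18 h at 37C, the FRET substrate was loaded for 2 h at room temperature and fluorescence read.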

A number with no mark means an inactive call. Results filed as inconclusive are left out. Active and inactive are the calls of the source. Unless noted, calls come from the whole dose curve; as a rule, active = well fitted curve in the direction sought with a large enough effect in the repeat runs; inconclusive = weak or mixed curves; inactive = flat fitted curve, though single readings scatter.
% is set by controls: 0 for no effect and ±100 for the full control effect.

Chain of Glucocorticoid receptor (Homo sapiens) (P04150 whole entry, looked up): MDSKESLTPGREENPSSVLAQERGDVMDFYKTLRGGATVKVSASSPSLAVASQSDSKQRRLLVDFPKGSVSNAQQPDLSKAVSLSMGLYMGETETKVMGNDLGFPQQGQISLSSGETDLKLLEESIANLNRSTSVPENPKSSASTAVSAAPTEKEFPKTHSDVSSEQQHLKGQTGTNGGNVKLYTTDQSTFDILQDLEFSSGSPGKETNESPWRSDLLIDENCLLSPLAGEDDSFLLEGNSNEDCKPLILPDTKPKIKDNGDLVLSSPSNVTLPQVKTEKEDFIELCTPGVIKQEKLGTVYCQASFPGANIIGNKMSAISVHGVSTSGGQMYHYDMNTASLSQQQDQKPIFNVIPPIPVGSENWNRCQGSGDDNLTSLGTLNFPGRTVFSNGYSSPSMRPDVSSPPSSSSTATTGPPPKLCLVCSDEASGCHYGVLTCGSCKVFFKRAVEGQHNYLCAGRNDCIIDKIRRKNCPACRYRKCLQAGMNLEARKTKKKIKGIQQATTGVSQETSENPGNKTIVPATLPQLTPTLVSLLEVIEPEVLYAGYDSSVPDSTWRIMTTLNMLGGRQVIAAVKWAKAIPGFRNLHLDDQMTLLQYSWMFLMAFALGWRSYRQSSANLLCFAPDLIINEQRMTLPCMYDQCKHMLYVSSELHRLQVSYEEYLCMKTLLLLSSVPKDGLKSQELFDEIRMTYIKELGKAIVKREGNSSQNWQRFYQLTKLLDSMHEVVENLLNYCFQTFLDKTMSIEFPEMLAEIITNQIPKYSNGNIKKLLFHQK

For the compound `Cc1ccccc1C(=O)Nc1cccc(OC(C)C)c1`, the outcome in [1], in assay [2], in assay [3], in assay [4], in assay [5] and in assay [6] was inactive. Further, the outcome in assay [7], in assay [8] and in assay [9] was inactive. Moreover, in assay [10], the Potency result was “inactive”.

In the case of `S=C=NCc1ccccc1`, the compound was classed as inactive in [1], in [2], in [3], in assay [4], in [5] and in [6]. Further, the call in [7], in [8] and in [9] was inactive. Moreover, the Potency entry in assay [10] is “inactive”.

For `CC1CC(CC2CCC(N)C(C)C2)CCC1N` (stereo unspecified), the outcome in [1], in assay [2], in assay [3], in assay [4], in assay [5] and in assay [6] was inactive. Besides, the result in [7], in [8] and in assay [9] was inactive. Besides, in assay [10], the Potency entry was “inactive”.

`O=[N+]([O-])c1cc(C(F)(F)F)cc([N+](=O)[O-])c1Cl`: the outcome in assay [1], in [2], in assay [3], in [4], in assay [5] and in assay [6] was inactive. In addition, the compound was called inactive in assay [7], in assay [8] and in assay [9]. The Potency entry in assay [10] was “inactive”.

As for `COP(=S)(OC)Oc1ccc([N+](=O)[O-])cc1Cl`, the call in [1], in assay [2], in [3], in [4], in assay [5] and in [6] was inactive. Further, the call in [7], in assay [8] and in assay [9] was inactive. In assay [10], the Potency entry is “inactive”.

Consider `Cc1cc(=O)[nH]o1`, for which the compound was called inactive in assay [1], in [2], in assay [3], in assay [4], in assay [5] and in assay [6]. The result in assay [7], in assay [8] and in [9] was inactive. For the same compound, in assay [10], the Potency result is “inactive”.

As to `c1ccc(C2CC2)c(OCC2=NCCN2)c1`, the compound was called inactive in assay [1], in assay [2], in assay [3], in assay [4], in assay [5] and in assay [6]. Also, the compound was called inactive in assay [7], in assay [8] and in assay [9]. Further, in assay [10], the Potency result was “inactive”.

In the case of `C=CCC1([C@H](C)CCC)C(=O)NC(=O)NC1=O`, the outcome in [1], in assay [2], in assay [3], in assay [4], in assay [5] and in [6] was inactive. For the same compound, the call in assay [7], in assay [8] and in [9] was inactive. The Potency result in assay [10] is “inactive”.

Consider `O=[Se]=O`, for which the compound was classed as inactive in assay [1], in assay [2], in [3], in assay [4], in assay [5] and in [6]. The call in assay [7], in [8] and in [9] was inactive. Besides, the Potency entry in assay [10] was “inactive”.

For `[O-][Cl+]O`, the outcome in [1], in assay [2], in assay [3], in assay [4], in assay [5] and in assay [6] was inactive. The compound was called inactive in assay [7], in assay [8] and in assay [9]. Further, the Potency entry in [10] is “inactive”.

In the case of `C=CC[C@]1(O)CC[C@H]2[C@@H]3CCC4=CC(=O)CCC4=C3C=C[C@@]21C`, the result in [1], in assay [2], in assay [3], in assay [4], in assay [5] and in assay [6] was inactive. Moreover, the compound was called inactive in assay [7], in assay [8] and in [9]. The Potency in [10] is 301 nM (active).

For the compound `CC(Cl)C(C)Cl` (stereo unspecified), the compound was called inactive in assay [1], in [2], in assay [3], in assay [4], in assay [5] and in assay [6]. For the same compound, the outcome in [7], in assay [8] and in assay [9] was inactive. Further, the Potency result in [10] is “inactive”.

As for `BrCCCCBr`, the compound was called inactive in assay [1], in [2], in [3], in [4], in [5] and in assay [6]. Further, the compound was called inactive in assay [7], in assay [8] and in assay [9]. Also, in assay [10], the Potency result was “inactive”.

On to `CN1C(=O)NC(=O)C(C)(C2=CCCCC2)C1=O` (stereo unspecified), for which the result in assay [1], in assay [2], in assay [3], in [4], in assay [5] and in [6] was inactive. In addition, the outcome in [7], in assay [8] and in assay [9] was inactive. In assay [10], the Potency entry is “inactive”.

Consider `CC(C)(CCl)C(=O)Cl`, for which the compound was classed as inactive in [1], in assay [2], in [3], in [4], in assay [5] and in assay [6]. Moreover, the compound was called inactive in [7], in [8] and in [9]. The Potency entry in assay [10] was “inactive”.

With `Clc1ccc(C(OCCN2CCCCC2)c2ccccc2)cc1` (stereo unspecified), the fluorescence, % of fluorescein in assay [1] is -0.14% [at 18.6 µM]. The fluorescence, % of fluorescent control was -0.141% [at 18.6 µM] in assay [2], 0.321% [at 18.6 µM] in assay [4], 0.0001% [at 18.6 µM] in assay [6] and 0.1% [at 18.6 µM] in assay [8]. The activity change in assay [3] was -0.263% [at 18.6 µM]. In assay [5], the fluorescence, % of Rose Bengal was 0.0745% [at 18.6 µM]. In assay [7], the fluorescence, % of fluorescein control is -0.0362% [at 18.6 µM]. Besides, the outcome in [9] was inactive. Besides, the Potency entry in [10] was “inactive”.

As to `C=CC(=O)OC(C)(C)C`, the outcome in assay [1], in assay [2], in assay [3], in assay [4], in assay [5] and in assay [6] was inactive. Moreover, the call in assay [7], in [8] and in [9] was inactive. In addition, the Potency result in assay [10] is “inactive”.

As to `COC(=O)c1cncn1C(C)c1ccccc1` (stereo unspecified), the outcome in [1], in assay [2], in assay [3], in assay [4], in assay [5] and in [6] was inactive. In [8], the call was inactive.

Regarding `CCCCCCCCOC(=O)c1ccc(C(=O)OCCCCCCCC)c(C(=O)OCCCCCCCC)c1`, the outcome in [1], in [2], in assay [3], in [4], in assay [5] and in assay [6] was inactive. The outcome in [7], in assay [8] and in [9] was inactive. The Potency entry in [10] was “inactive”.

In the case of `O=C(Nc1ccccc1)Nc1cnns1`, the compound was called inactive in assay [1], in assay [2], in [3], in assay [4], in assay [5] and in assay [6]. Moreover, the compound was classed as inactive in [7] and in assay [8]. The Potency entry in [10] is “inactive”.
